# Measurements as given in PMC4336329 (PLoS ONE, 2015).
# About 14,000 (4.5%) of roughly 310,000 compounds showed an effect of 50% or more. Effects have a minus sign here. The sample holds strong results, similar compounds and a random draw of the others, so the mix is not that of the screen.
# Biological target: human ether-à-go-go-related gene (hERG) potassium channel (human, UniProt Q12809)
# Test: primary screen, population patch clamp on CHO cells stably expressing hERG; higher = less effect of the substance
# 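Note: peak tail current of the secondary pulse compared with the same well before compound.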
# Sequence of human ether-à-go-go-related gene (hERG) potassium channel (Q12809 whole entry, looked up): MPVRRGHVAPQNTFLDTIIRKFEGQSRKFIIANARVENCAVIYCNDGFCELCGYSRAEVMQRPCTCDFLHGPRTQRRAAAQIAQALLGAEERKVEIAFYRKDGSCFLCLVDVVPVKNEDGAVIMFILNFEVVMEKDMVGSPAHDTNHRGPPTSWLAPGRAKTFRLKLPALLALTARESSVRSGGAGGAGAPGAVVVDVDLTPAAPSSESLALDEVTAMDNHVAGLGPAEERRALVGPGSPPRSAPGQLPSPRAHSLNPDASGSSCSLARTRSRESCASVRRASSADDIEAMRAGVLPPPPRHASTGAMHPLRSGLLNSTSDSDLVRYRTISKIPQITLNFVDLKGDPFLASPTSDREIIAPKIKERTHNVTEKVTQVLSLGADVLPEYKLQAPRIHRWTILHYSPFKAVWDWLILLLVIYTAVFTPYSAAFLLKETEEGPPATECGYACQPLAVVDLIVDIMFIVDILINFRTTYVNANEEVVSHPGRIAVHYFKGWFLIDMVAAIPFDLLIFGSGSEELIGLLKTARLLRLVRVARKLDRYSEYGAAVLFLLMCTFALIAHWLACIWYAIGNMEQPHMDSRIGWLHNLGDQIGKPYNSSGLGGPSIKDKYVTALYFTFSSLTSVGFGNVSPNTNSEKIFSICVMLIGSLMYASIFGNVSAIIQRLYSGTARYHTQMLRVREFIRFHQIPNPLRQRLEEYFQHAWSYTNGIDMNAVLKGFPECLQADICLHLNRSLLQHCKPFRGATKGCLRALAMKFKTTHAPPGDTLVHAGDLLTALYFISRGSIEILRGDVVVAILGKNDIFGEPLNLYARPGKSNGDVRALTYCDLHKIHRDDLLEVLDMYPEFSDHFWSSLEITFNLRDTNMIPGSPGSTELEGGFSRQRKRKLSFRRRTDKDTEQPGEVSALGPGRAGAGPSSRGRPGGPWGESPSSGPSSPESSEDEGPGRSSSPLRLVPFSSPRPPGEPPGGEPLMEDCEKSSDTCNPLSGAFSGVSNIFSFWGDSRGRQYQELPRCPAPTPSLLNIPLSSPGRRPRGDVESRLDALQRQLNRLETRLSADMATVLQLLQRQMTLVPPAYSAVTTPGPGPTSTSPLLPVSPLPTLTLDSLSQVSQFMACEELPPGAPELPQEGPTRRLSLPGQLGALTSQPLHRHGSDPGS
row,SMILES,"hERG current change (%, negative = inhibition) at 10uM [%]"
1,COc1ccc(C(O)(CCc2ccccc2)CCN2CCCCC2)cc1.Cl (stereo not shown),-17.5
2,O=C(NCc1ccco1)c1ccc(N2CCCC2=O)cc1,4.3
3,COc1ccccc1Nc1nc(-c2ccccc2)nc2ccccc12,23.5
4,COc1cc(NC2c3ncccc3C(=O)N2Cc2ccco2)cc(OC)c1 (stereo not shown),-0.0378
5,Cc1ccc2nc(N/C(=N/S(=O)(=O)c3cccs3)c3ccccc3Cl)sc2c1,-7.11
6,Cl.Fc1ccc(CN2C3=NCCN3c3ccccc32)cc1,-54.9
7,Cn1nc(C(=O)Nc2cccc(C(=O)NC3CC3)c2)c2ccccc2c1=O,-35.3
8,COc1ccc(N2CCCC2=N)c(OC)c1.Cl,12.7
9,C=CCN(CC=C)CC(O)CN(c1cc([N+](=O)[O-])ccc1OC)S(=O)(=O)c1ccccc1 (stereo not shown),-10.7
10,O=C(O)CCC(=O)N1N=C(c2cccs2)CC1c1cccc([N+](=O)[O-])c1 (stereo not shown),20
11,O=C(COc1ccc(Cl)cc1Cl)NCCCNC(=O)c1cnccn1,-56.5
12,O=C(Oc1ccc2ccc(=O)oc2c1)c1ccccc1,14.2
13,CCOc1ccc(OCC)c(NC(=O)CN2CCN(CC)CC2)c1.Cl,-43.3
14,O=C(c1cc(COc2ccc(F)cc2F)on1)N1CCOCC1,17.7
15,O=C(c1ccc(COc2ccccc2Cl)o1)N1N=C(C(F)F)CC1(O)C(F)F (stereo not shown),17.1
16,CCOc1ccccc1/C=N/NC(=O)Cc1csc(Nc2cccc(C(F)(F)F)c2)n1,4.05
17,O=C(O)CCc1nnc2n(Cc3ccc(F)cc3)c(=O)c3ccccc3n12,6.3
18,CN(CC(=O)Nc1c(Cl)cccc1Cl)C(=O)c1ccc(-n2cncn2)c([N+](=O)[O-])c1,5.71
19,O=C(O)CN1CCN(C(c2ccccc2)c2ccccc2)CC1,30.4
20,O=C(/C=C/c1ccc2ccccc2n1)N1CCN(S(=O)(=O)c2ccccc2F)CC1,-15.9
21,CN(Cc1ccc(F)cc1)C(=O)c1cccc(OC2CCN(C3CCCC3)CC2)c1,-61

row,SMILES,"hERG current change (%, negative = inhibition) at 10uM [%]"
1,Cl.OC(CNC1CCCC1)COc1ccc(F)cc1 (stereo not shown),5.27
2,Cc1cc(C)cc(N(CC(=O)Nc2cc(C)ccc2C)S(=O)(=O)c2c(C)[nH]c(=O)[nH]c2=O)c1,5.03
3,Cl.OC(COc1ccc(Cl)cc1)CN1C2=NCCCN2c2ccccc21 (stereo not shown),-76.3
4,CCn1c(-c2cccs2)nc2ccccc21,-11.4
5,CC(C)c1ccc(-c2csc3ncnc(N4CCN(C)CC4)c23)cc1,-21.6
6,Cc1ccc(OCC(=O)Nc2ccc3c(c2)nc(CCN2CCCCC2)n3C)cc1,-82.3
7,CCOC(=O)N1CCC(N2C(=O)c3ccccc3C2Nc2cc(C(=O)OC)cc(C(=O)OC)c2)CC1 (stereo not shown),-17.5
8,CSCC(=O)N1CCCC(CO)(CCCc2ccccc2)C1 (stereo not shown),-4.78
9,CCN1CCN(C(=O)c2ccc(Cl)c(S(=O)(=O)N3CCCCCC3)c2)CC1.Cl,-60.9
10,CCCn1c2ccccc2c2cnn(CC(=O)NC(C)CC)c(=O)c21 (stereo not shown),7.84
11,Cc1oc(-c2ccc(Cl)cc2)nc1CS(=O)CC(=O)NCCN1CCCCCC1 (stereo not shown),-39.4
12,COc1ccc(C(CNC(=O)c2cc(C)on2)N(C)C)cc1 (stereo not shown),22.1
13,C/C(=N\NC(=O)c1cc(-c2ccncc2)nc2ccccc12)c1ccc(OC(F)F)cc1,-56.1
14,O=C(CN1CCN(S(=O)(=O)c2ccc(F)cc2)CC1)Nc1ccc(Cl)c(C(F)(F)F)c1,9.48
15,CCOc1ccc(C2c3cc(OC)c(OC)cc3CC(=O)N2c2ccccc2)cc1 (stereo not shown),-26.5
16,COc1ccc(CNc2cccc(C)n2)c(O)c1,-3.24
17,COc1ccc(NC(=O)CN2CCN(CC(=O)Nc3ccc(F)cc3)CC2)cc1Cl,-80.5
18,Nc1[nH]n2c(=O)c3c(nc2c1N=Nc1ccc(Cl)cc1)CCCC3,-8.56
19,COC(=O)CN(c1nc(C)cc(OC)n1)S(=O)(=O)c1ccc(C)cc1,-8.25
20,COC(=O)C(C)Oc1ccc2c(c1)O/C(=C\c1cccc(Br)c1)C2=O (stereo not shown),-46.9
21,Cc1cc(=O)n2c3ccccc3n(CC(O)CN3CCN(CCO)CC3)c2c1C#N (stereo not shown),-16

row,SMILES,"hERG current change (%, negative = inhibition) at 10uM [%]"
1,O=C(NCc1ccc(Cl)cc1)C1CCN(S(=O)(=O)c2ccccc2)CC1,13
2,COc1ccc(-c2sc(Nc3ccccc3)n[n+]2-c2ccccc2)cc1Br.[Cl-],-48.7
3,O=C(CN1CCN(Cc2ccc(Cl)cc2)CC1)N/N=C/c1c[nH]c2ccccc12,-52.9
4,COc1cccc(N2CCN(CC(=O)Nc3ccccc3C(=O)NCCc3ccccc3)CC2)c1,89.9
5,O=C(CSc1ccc([N+](=O)[O-])cn1)Nc1ccc(N2CCOCC2)c(Cl)c1,-33.2
6,Cc1ccc2nc(NCCc3ccc(Cl)cc3)c3nncn3c2c1,8.75
7,Cc1ccc(S(=O)(=O)NCCNC(=O)c2ccccc2)cc1,12.4
8,COc1cc(OC)c(OC)cc1CNCCc1ccc(OC)c(OC)c1,-6.55
9,COc1cccc(CN2CCC(N(CCc3ccccc3)Cc3ccccc3)CC2)c1OC.O=C(O)C(=O)O,-60.3
10,CNC(=O)COC(=O)c1ccccc1NC(=O)c1ccco1,-52.1
11,CC(Cl)C(=O)NNC(=O)CNS(=O)(=O)c1ccccc1 (stereo not shown),-0.478
12,CC(NCc1ccc([N+](=O)[O-])cc1)C1COc2ccccc2O1.O=C(O)C(=O)O (stereo not shown),-66.2
13,COc1ccc(C2CC(c3ccccc3)=NN2C(=O)CN2CCN(Cc3ccccc3)CC2)cc1 (stereo not shown),-31.2
14,COc1ccc(N2C(=O)CCC2=O)c(OC)c1,20.7
15,COc1cccc(/C=N/NC(=O)COc2cccc3cccnc23)c1O,0.232
16,C=CCOC(=O)C1=C[C@H](c2coc3ccccc3c2=O)C[C@H](OCc2ccc(CO)cc2)O1,-62.3
17,CCN(CC)c1ccc(N=Cc2c(O)n(-c3ccccc3C)c(=O)[nH]c2=O)cc1,-29.2
18,C=CCSC1=C(C#N)C(c2ccccc2OC)CC(=O)N1 (stereo not shown),-2.19
19,CCOC(=O)c1cnc(SCC(=O)Nc2nc(C)c(C)s2)nc1N,-61.9
